Screening results deposited in PubChem by several laboratories.
Compounds with a hit are over-represented: about 3.5% of the library has one in this group of screens.
Bead autofluor – flagged as autofluorescent in microsphere protease counterscreen. AID 624483. fluorescence intensity (no concentration beside the values). 360,000 compounds, 3.1% hits. compound autofluorescence counterscreen, microsphere flow cytometry; hits give high values; in the data active = fluorescence intensity above about 16000; inconclusive = no clear call, values can overlap the other calls
BoNT F protease – blocks Botulinum neurotoxin F light chain protease. Multiplex microsphere protease cleavage assay, flow cytometry. 360,000 compounds, 0.22% hits. inhibition, % at 10 µM; in the data active = inhibition above about 35%, passing the limit was not always enough; inconclusive = no clear call, values can overlap the other calls
BoNT-A LC inh2 – blocks Botulinum neurotoxin A light chain protease. AID 588499. 360,000 compounds, 0.17% hits. inhibition, % at 10 µM. multiplex microsphere protease substrate cleavage, flow cytometry
Anthrax LF prot – inhibitors of Bacillus anthracis lethal factor protease. 360,000 compounds, 0.12% hits. inhibition, % at 10 µM. multiplex microsphere protease cleavage assay, LF. AID 588501
Target sequence (P15917 whole entry, looked up): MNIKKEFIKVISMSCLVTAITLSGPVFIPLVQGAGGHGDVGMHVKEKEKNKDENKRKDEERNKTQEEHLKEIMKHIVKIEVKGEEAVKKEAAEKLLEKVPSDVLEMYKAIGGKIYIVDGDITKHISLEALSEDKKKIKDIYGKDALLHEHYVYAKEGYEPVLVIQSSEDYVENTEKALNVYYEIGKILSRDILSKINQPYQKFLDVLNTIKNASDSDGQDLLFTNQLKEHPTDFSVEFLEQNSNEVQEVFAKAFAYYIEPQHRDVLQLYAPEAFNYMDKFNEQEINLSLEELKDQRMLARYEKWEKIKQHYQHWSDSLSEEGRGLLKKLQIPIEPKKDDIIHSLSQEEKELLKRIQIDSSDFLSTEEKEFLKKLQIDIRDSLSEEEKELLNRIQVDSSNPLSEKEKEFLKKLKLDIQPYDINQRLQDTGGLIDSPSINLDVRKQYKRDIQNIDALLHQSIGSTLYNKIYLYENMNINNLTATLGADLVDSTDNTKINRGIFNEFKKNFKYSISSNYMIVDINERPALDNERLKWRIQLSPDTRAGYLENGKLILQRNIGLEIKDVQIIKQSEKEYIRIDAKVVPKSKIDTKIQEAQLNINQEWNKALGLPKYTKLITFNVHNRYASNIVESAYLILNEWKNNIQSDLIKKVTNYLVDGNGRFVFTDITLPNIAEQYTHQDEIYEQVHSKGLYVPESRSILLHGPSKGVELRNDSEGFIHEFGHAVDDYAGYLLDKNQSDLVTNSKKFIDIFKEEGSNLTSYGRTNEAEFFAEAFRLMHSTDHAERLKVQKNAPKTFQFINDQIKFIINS
3CLpro inhibitor – SARS-CoV 3CLpro protease inhibition; inhibition, % at 6 µM; 290,000 compounds, 0.14% hits; P0C6X7; recombinant SARS-CoV 3CLpro, quenched FRET peptide cleavage; in the data active = inhibition above about 12%
Large screens that a line does not name were inactive; ! = not active in a repeat. Cut-off read from the data, not from the text of the source, unless noted: active = inhibition above about 30%; inconclusive = no clear call, values can overlap the other calls; inactive = below that.

CCn1cc([N+](=O)[O-])c(C(=O)Nc2c(C)nn(Cc3c(F)c(F)c(F)c(F)c3F)c2C)n1	Bead autofluor 20974
N#Cc1ccc(CSc2nnc(-c3cccnc3)n2-c2ccccc2)cc1	none
CCC(Sc1nc2cc3c(cc2c(=O)n1Cc1ccco1)OCO3)C(=O)NCCOC (centres undefined)	none
Cc1cn2c(-c3cccnc3)nnc2s1	Bead autofluor 19239
CCc1ccc(NC2=NC(C(=O)NC3CCCCC3)CC(=O)N2)cc1 (centres undefined)	Bead autofluor 20212, BoNT-A LC inh2 inconclusive
CCN(C(=O)CSc1nc(C)nc2sc3c(c12)CCC3)C1CCS(=O)(=O)C1 (centres undefined)	none (no result: 3CLpro inhibitor)
CCN(Cc1ccccc1)Cc1c(C)[nH]c2c(C)c(C)ccc2c1=O	Bead autofluor 20905, BoNT-A LC inh2 inconclusive
CC(C)N(CCNS(=O)(=O)c1ccc(Cl)cc1)C(C)C	none
C=CCNC(=S)NNC(=O)c1cccn(Cc2ccc(Cl)cc2Cl)c1=O	Bead autofluor 22647, BoNT-A LC inh2 inconclusive
COC(=O)C1=C(C)Nc2ncnn2C1c1ccccn1 (centres undefined)	Bead autofluor 21583
Cc1ccc2c(c1)c1c(n2C)C(C(N)=O)CCC1 (centres undefined)	Bead autofluor 22355
O=c1c2ccccc2nc(-c2ccccc2)n1-c1cccnc1	Bead autofluor 22832, BoNT-A LC inh2 inconclusive
Cc1ccc(NC(=O)CSc2ncn(-c3ccccc3)n2)cc1C	none
COc1ccccc1NC(=O)Nc1nnc(CC(=O)Nc2ccccc2)s1	none (no result: Bead autofluor, BoNT F protease, BoNT-A LC inh2, Anthrax LF prot)
CC(C)NC(=O)COC(=O)c1ccc(NS(=O)(=O)c2ccc3c(c2)OCCO3)cc1	none
CCc1cc(=O)oc2cc3oc(C)c(C)c3cc12	Bead autofluor 19139, BoNT-A LC inh2 inconclusive
O=C(OCC1OC2OC3(CCCCC3)OC2C2OC3(CCCCC3)OC12)c1ccccc1 (centres undefined)	none
Cc1ccc(NC(=O)C2CCCN(c3ncccn3)C2)c(C)c1 (centres undefined)	none
Cc1cc(C)c2c(N)c(C(=O)c3ccc(Cl)cc3)sc2n1	none
COc1ccccc1Oc1ccccc1C(=O)O	Bead autofluor 16152
COc1ccc(OCC(=O)N2CCC3(CC2)CC(=O)c2ccccc2O3)cc1	Bead autofluor inconclusive, Anthrax LF prot inconclusive (no result: 3CLpro inhibitor)
Cc1ccc(N(C(C)C(=O)O)S(=O)(=O)c2c(C)[nH]c(=O)[nH]c2=O)cc1 (centres undefined)	none (no result: 3CLpro inhibitor)
COc1ccc(-c2nnc(N)s2)cc1	Bead autofluor 23923
CC(=O)Nc1ccc(S(=O)(=O)Nc2ccc(S(=O)(=O)Nc3nc(C)cc(C)n3)cc2)cc1	none
CCOC(=O)/C(C#N)=C/c1cc2ccccc2nc1N1CCCCC1	BoNT-A LC inh2 31
Cc1cc([N+](=O)[O-])ccc1NCc1ccc2c(c1)OCCO2	none
CC(C)CCOP(=O)(c1ccc(N(C)C)cc1)C(O)c1ccccn1 (centres undefined)	Bead autofluor 16641
O=C(NC1CCCCC1)N(CCN1CCOCC1)Cc1cc2cc3c(cc2[nH]c1=O)OCCO3	Bead autofluor 19967
CC1CCCN(Cc2nc3c(c(=O)n(C)c(=O)n3C)n2CC(N)=O)C1 (centres undefined)	Bead autofluor 16667
COc1ccc(CC(=O)NCc2ccccc2)cc1OC	BoNT F protease inconclusive
Cc1nc2cc(-c3ccccc3)nn2c(C)c1CCC(=O)N1CCC2(CC1)OCCO2	Bead autofluor 16588
O=C(O)Cn1nnc(-c2cccs2)n1	none
CC(/C=C/c1ccc(O)cc1)=NNc1ccccc1	none (no result: 3CLpro inhibitor)
CCOC(=O)c1ccc(NC(=O)CSCc2ccco2)cc1	Bead autofluor 16501, BoNT-A LC inh2 inconclusive
CCN(CC)S(=O)(=O)c1cccc(C(=O)NCC2CCCO2)c1 (centres undefined)	none
C=CCc1cc(OC)ccc1OCC(O)CN1CCN(c2ccc(OC)cc2)CC1 (centres undefined)	Bead autofluor 22414!, BoNT-A LC inh2 inconclusive
CC(=O)NCCn1c(SCc2ccc(C)cc2C)nc2ccccc2c1=O	Bead autofluor 23483
Cc1ccc(C(=O)C(OC(=O)CNS(=O)(=O)c2ccccc2)c2ccccc2)cc1 (centres undefined)	Bead autofluor 19423, BoNT-A LC inh2 inconclusive
CN(C)CCN(C(=O)/C=C/c1cccs1)c1nc2ccc(F)cc2s1	none
NS(=O)(=O)c1cc(C(=O)N2CCc3ccccc32)c(Cl)cc1Cl	Bead autofluor 18762
COc1ccc(CCN2C(=O)CCC2(C)C(=O)NCc2cccnc2)cc1OC (centres undefined)	none
CCOC(=O)Cc1[nH]nc2c1C(c1cc(OC)ccc1OC)C(C#N)=C(N)O2 (centres undefined)	Bead autofluor 21991
CCn1nc(NS(=O)(=O)c2ccccc2)c2cc3cccc(C)c3nc21	Bead autofluor 19546, BoNT-A LC inh2 inconclusive
CCOc1c(OC)ccc2c3c(c(=O)oc12)CCCC3	Bead autofluor 22747
CCn1[nH]c(=O)c(=Nc2c(C)n(C)n(-c3ccccc3)c2=O)cc1-c1ccc(Cl)cc1	Bead autofluor 22167
O=C(c1ccccc1)c1nccn1-c1ccc(Cl)nn1	none
COc1cc(C2NC(=O)NC(C)=C2C(=O)OC(C)(C)C)ccc1OCC(N)=O (centres undefined)	Bead autofluor 21970, BoNT-A LC inh2 inconclusive
CCCn1c(COc2ccccc2)nc2ccccc21	BoNT F protease 41.6
O=C(CN(Cc1cccs1)C(=O)CNS(=O)(=O)c1ccc(Cl)cc1)NCc1ccco1	Bead autofluor 21887, BoNT-A LC inh2 inconclusive
O=c1[nH]cc(C(F)(F)F)cc1NS(=O)(=O)c1ccccc1[N+](=O)[O-]	none
CNC(=O)COC(=O)c1[nH]c(C)c(C(C)=O)c1C	Bead autofluor 16399, BoNT-A LC inh2 inconclusive
COc1ccccc1NC(=O)COc1cccc(-n2cnnn2)c1	Bead autofluor 18765
O=C(NCc1cccnc1)c1[nH]c(C(F)(F)F)nc1-c1ccccc1	none (no result: 3CLpro inhibitor)
Cc1ccc(-c2nc3ccccc3c(=O)n2-c2cccnc2)cc1	none
COc1ccc(CCNC(=O)COC(=O)/C=C/c2cc(OC)ccc2OC)cc1	none (no result: 3CLpro inhibitor)
CCCn1cnc2cc(NCc3ccccn3)ccc21	none (no result: 3CLpro inhibitor)
CCCCOC(=O)CCN1C(=O)/C(=C2\SC(=S)N(CCC(=O)OCCCC)C2=O)SC1=S	BoNT-A LC inh2 30
CCCCNC(=O)Nc1nnc(-c2ccccc2)o1	none
C[C@H](NC(=O)NCc1cccs1)C(=O)O	Bead autofluor 21235
Cc1cccc(OCCSc2nnc(-c3ccoc3C)n2C)c1	Bead autofluor 20328, BoNT-A LC inh2 inconclusive
O=C(CSc1ncn(-c2ccccc2)n1)Nc1ccc2c(c1)OCCO2	Bead autofluor 24180
CCn1nc(C)c(C(=O)Nc2cc(Oc3ccc(Cl)cc3)cc([N+](=O)[O-])c2)c1C	Bead autofluor 19896
Cc1ccc(Nc2nc(N)nc(CN3CCN(Cc4ccc5c(c4)OCO5)CC3)n2)cc1Cl	Bead autofluor 23185
Cc1ccccc1NC(=O)c1ccccc1O	Bead autofluor 22757
COc1cc(C)c(CN2CCSCC2)cc1C	none
O=C(COc1ccc(S(=O)(=O)NCc2ccccc2)cc1Cl)NCc1ccncc1	none
O=C(NCc1ccc2c(c1)OCO2)C1CCCN(C(=O)c2ccc(Cl)cc2)C1 (centres undefined)	none (no result: Bead autofluor, BoNT F protease, BoNT-A LC inh2, Anthrax LF prot)
CCCCn1c(N)c(N(CC)C(=O)c2ccc(Cl)c([N+](=O)[O-])c2)c(=O)[nH]c1=O	none
CC(C)[C@H](NC(=O)[C@H](CCCN=C(N)N)NC(=O)NC(Cc1ccccc1)C(=O)O)C(=O)NC(C=O)CCCN=C(N)N (some centres undefined)	none
O=C1N[C@@H](Cc2ccccc2)C(=O)N2CCCC12 (some centres undefined)	none (no result: 3CLpro inhibitor)
O=C(/C=C/c1ccccc1Cl)Nc1ccncc1	none
CCOC(=O)N1CCC(N(CCN(C)C)C(=S)Nc2ccc(Oc3ccccc3)cc2)CC1	none
CCOc1ccccc1N1CCN(CC(=O)Nc2nnc(CC)s2)CC1	none
O=C1C2=C(CCCC2)C(=O)N1CNc1ccccc1	BoNT F protease inconclusive
Cc1ccc(S(=O)(=O)C(CCC(=O)c2ccc(Cl)cc2)C(N)=O)cc1 (centres undefined)	Bead autofluor 21117
